In all, about 300,000 compounds went through this assay and about 37,000 (12%) were called active. The sample as a whole holds a higher share of actives than the screen did. Values without a mark were called inactive. No stated cut-off is given here; in the data, active means max response mostly above about 13% (no sharp cut-off); inactive means mostly below about 14%.

The assay in a line: Cycloheximide Counterscreen for Small Molecule Inhibitors of Shiga Toxin. Further: read at 38.3 µM for the half of the compounds with a filed dose; 0% is about no effect. The following applies: cell reporter, cycloheximide protein synthesis inhibition counterscreen; stronger effect = higher value.
For `CCNS(=O)(=O)c1ccc(NC(=O)Nc2cccc(OC)c2)cc1`, the max response is 10.4%.
For `COc1cccc(C(=O)NNC(=O)/C=C/c2ccccc2)c1` the value was 0.531%; for `COc1cc(/C=N\NC(=O)CNC(=O)c2cccc([N+](=O)[O-])c2)ccc1O`, 2.84%.
In the case of `CCOC(=O)C(C)n1cnc2c(nnn2-c2cccc(OC)c2)c1=O` (stereo not drawn) it was 35.4% (active); in that of `Cc1ccc(C(=O)CSc2nc3ccccc3c(=O)n2N)o1`, 34.6% (active).
For the compound `CC(CCc1ccc(O)cc1)NCc1ccc(Cl)cc1Cl` (stereo not drawn), the max response is 0.267%.
For the compound `Cc1ccc(/C=N/NC(=S)NC2CCCCC2)o1`, the max response was 24.4% (active).
For `C=CCN1C2CCCC1CC(NC(=S)Nc1cccc(OC)c1)C2` (stereo not drawn) the value was -2.67%; for `O=C(Cc1ccc(S(=O)(=O)N2CCOCC2)s1)NCCC(c1ccccc1)c1ccccc1`, -2.5%.
Consider `Cc1ccc(C(=O)NC2CCN(C(=O)Nc3ccc(F)cc3)CC2)cc1`, for which the max response is -5.94%.
Turning to `COc1cccc(CNC(=O)CCC2CCCN(Cc3ccc(OC(F)F)cc3)C2)c1` (stereo not drawn), the max response is -2.71%.
For `Cc1nnc2n1N=C(c1ccccc1)CS2`, the max response is -4.21%.
For `NC(=O)c1ccccc1NC(=O)c1ccccc1F` the value was 14.9%; for `CC(=O)c1nc2ccccc2n1Cc1ccccc1`, -1.93%.
Turning to `CC(=O)Oc1c(C(=O)c2nnc(C)o2)c(=O)n(Cc2ccccc2)c2ccccc12`, the max response was -0.619%.
For `COc1ccc(OCC(=O)N2CCOCC2)cc1` the value was 9.77%; for `CCc1ccc(NC(=O)CCNS(=O)(=O)c2cccs2)cc1`, 21.6% (active); for `CNC(=O)c1csc(Cc2c(Cl)sc3ccc(Cl)cc23)n1`, -2.08%.
`CCCCC(C(=O)NC(C)(C)C)N(Cc1ccccc1)C(=O)c1snc(C(N)=O)c1N` (stereo not drawn): the max response was -0.829%.
For `Cc1nnc2sc(-c3ccco3)nn12` the value was -2.36%.
For `Cc1cc(NC(=O)Nc2ccc(Cl)cc2)n(-c2ccccc2)n1` the value was 1.95%; for `CCn1c(C)cc(=O)cc1-c1ccc(Cl)cc1`, -3.63%.
On to `O=C(N/C(=C\c1ccc([N+](=O)[O-])cc1)C(=O)N1CCCCC1)c1ccco1`, for which the max response is -1.29%.
In the case of `Cc1cc[n+](-c2[nH]c(=O)sc2/C=N/NC(=O)c2ccccc2[O-])cc1C` it was 1.3%; in that of `COc1cc(OC)c(C(=O)Nc2ccccc2-c2ccccc2)cc1OC`, -1.49%.
Regarding `O=C(O)CCN=C1CCc2ccccc2N1`, the max response is -2.89%.
For `Cc1ccc(S(=O)(=O)N2CCN(CC(=O)N/N=C/c3ccc(Br)s3)CC2)cc1` the value was -1.09%; for `O=C(/C=C/c1ccc(N2CCOCC2)cc1)c1ccccc1`, 46.4% (active); for `Cn1c(SCC(=O)N/N=C/c2ccc(O)c(O)c2)nc2ccccc21`, -3.26%.
For `CCOc1ccc(/C=N/NC(=O)CSc2ccccn2)cc1O` the value was 1.88%; for `CCc1cc(=O)oc2c(C)c(OCC(=O)N3CC[C@@]4(O)CCCC[C@H]4C3)ccc12`, -0.987%; for `CC(NC(=S)NC1CCCCC1)C(c1ccccc1)N1CCOCC1` (stereo not drawn), 0.505%.
In the case of `COc1ccc(CNC(=O)CN(Cc2ccccc2Cl)C(=O)c2csnn2)cc1`, the max response was -2.08%.
In the case of `CCOCCn1c(-c2ccccc2)nc2ccccc21` it was -1.28%; in that of `COc1cc(C(=O)NC2CCN(Cc3ccccc3)CC2)cc(Cl)c1OC(C)C`, -3.58%; in that of `Cc1ccc(CSCC2Nc3ccc(C(=O)N4CCN(c5ccc(F)cc5)CC4)cc3NC2=O)cc1` (stereo not drawn), -5.97%.
In the case of `O=C(NCc1ccco1)/C(=C/c1ccco1)NC(=O)c1ccccc1` it was -7.97%; in that of `CC(C(=O)Nc1ccc(F)c(F)c1F)N1CCCCCC1` (stereo not drawn), -2.23%.
For `COCCN1C(=O)C(=O)/C(=C(/O)c2ccc(S(=O)(=O)N3CCOCC3)cc2)C1c1ccc(OC)c(OC)c1` (stereo not drawn) the value was -0.449%.
On to `CCOC(=O)C1CCN(C(=O)C2CCCN(S(=O)(=O)c3ccc(OC)c(Cl)c3)C2)CC1` (stereo not drawn), for which the max response is -4.35%.
In the case of `CCc1ccc(N2CC(C(=O)N3CCCCCC3)CC2=O)cc1` (stereo not drawn) it was 15.1%.
For `CCNC(=O)CCc1nc(-c2ccc(C(C)(C)C)cc2)no1` the value was 34.3% (active); for `O=S(=O)(c1ccc(-c2ccno2)s1)N1CCCCC1`, -3.51%.
In the case of `CCOC(=O)CSc1nc2ccc(C)cc2[nH]1` it was 17% (active); in that of `COc1ccc(C(=O)NNS(=O)(=O)c2ccc(C)cc2)cc1`, -1.39%; in that of `CCN(CC)C(=O)N1CCN(C(=O)c2ccc(C)cn2)CC1`, 27.2% (active).
Consider `CCOC(=O)C1=C(CCc2ccccc2)NC(=O)NC1c1ccc2ccccc2c1` (stereo not drawn), for which the max response was -1.16%.
For `COc1ccc(OC)c(NC(=O)C2CCCN2S(=O)(=O)c2cccc3nsnc23)c1` (stereo not drawn) the value was 12.5%.
Consider `O=C(OCc1ccccc1F)c1ccc2c(c1)OCCO2`, for which the max response was 33% (active).
In the case of `CCc1nc(N2CCN(c3nc(C)cc(C)n3)CC2)c2oc3ccccc3c2n1` it was 2.99%; in that of `Cc1ccc(/C=N/NC(=O)CNC(=O)COc2ccccc2)o1`, -7.97%.
In the case of `O=C(Nc1ccccc1-c1ccccc1)c1ccccc1[N+](=O)[O-]` it was -3.24%; in that of `CCOC(=O)c1sc(NC(=O)c2sc(C)nc2C)nc1C`, 10.2%; in that of `CN(C)CCCNC(=O)c1cc(C(=O)Cc2ccc(Cl)cc2)c[nH]1`, 0.733%.
In the case of `COc1ccc(CCn2c(-c3ccco3)nc3nc4ccccc4nc32)cc1OC`, the max response was 7.86%.
Take `CCOC(=O)N1CCN(Cc2nc3cc(NC(=O)CC)ccc3n2CC)CC1`: the max response was -2.89%.
Take `CCN(CC)CCOCCOc1ccc(Cl)c2ccccc12`: the max response is -2.87%.
In the case of `CCn1cc(C(=O)Nc2cc(C)ccc2C)c(=O)c2ccc(C)nc21` it was 7.8%; in that of `O=C(CSc1cccc2cccnc12)N/N=C/c1cccnc1`, 31.6%; in that of `CC(=O)Nc1ccc(-c2csc(NC=C3C(=O)OC(C)(C)OC3=O)n2)cc1`, 19.8%.
As for `O=C(/C=C/c1ccc(F)cc1)NC(=S)NNC(=O)c1cccnc1`, the max response was -1.85%.
For `Cc1cc(C)nc(Nc2n[nH]c(-c3ccccc3N)n2)n1`, the max response was 52% (active).
Turning to `Cc1ccc(S(=O)(=O)N(CC(=O)NCc2ccco2)c2ccccc2C)cc1`, the max response was -4.61%.
Consider `O=C1c2ccccc2C(=O)N1CCC(c1ccccc1)c1ccco1` (stereo not drawn), for which the max response was 24.4% (active).
For `CC1CN(S(=O)(=O)c2ccc(C(=O)Nc3sccc3C(N)=O)cc2)CC(C)O1` (stereo not drawn) the value was -0.296%; for `OC(COc1ccc(Br)cc1)CN1CCCC1` (stereo not drawn), -1.85%.
In the case of `CC(C)Sc1ncnc2c1cnn2-c1ccccc1` it was 46.6% (active); in that of `Brc1ccc(Nc2c3c(nc4ncnn24)CCC3)cc1`, -7.39%; in that of `O=C(CSc1nnnn1C1CCCC1)Nc1ccc2c(c1)OCCO2`, 20.7% (active).
In the case of `CCc1ccc2nc(N(CCCN(C)C)C(=O)c3ccc4c(c3)OCCO4)sc2c1` it was 1.67%; in that of `COc1cccc(CN(C)C(=O)CC23CC4CC(CC(C4)C2)C3)c1OC`, -3.61%; in that of `O=C(CSCc1ccc([N+](=O)[O-])cc1)Nc1cccc(C(=O)Nc2ccccc2C(=O)O)c1`, -3.69%.
With `CC(=O)c1ccc(NC(=O)C(C)N(C)CC(=O)Nc2ccccc2Cl)cc1` (stereo not drawn), the max response is 5.03%.
In the case of `COC(=O)/C=C/C(=O)NCc1ccco1` it was -1.68%; in that of `COc1ccc(-c2cc(=O)oc3cc(OC(C)C(=O)Nc4ccc(CN5CCOCC5)cc4)ccc23)cc1` (stereo not drawn), -4.69%.
In the case of `O=C(NCCCc1ccccc1)c1cc(COc2c(F)cccc2F)on1` it was 31.8% (active); in that of `Cc1ccc(SCCC(=O)Nc2cc(C)on2)cc1`, 5.3%; in that of `Cc1ccc(OCCCn2c(=O)oc3ccccc32)cc1`, 33.3% (active).
Consider `CCOc1ncccc1C(=O)NCCc1ccc(OC)cc1`, for which the max response is -4.4%.
In the case of `O=C(CSc1nnc(-c2cccs2)n1-c1ccccc1)NCc1ccco1` it was -2.76%; in that of `COc1ccc(/C=C/C2=CC(C)(C)NC(=S)N2)c(OC)c1`, 5.95%; in that of `O=C(NCCSc1ccccc1)c1ccco1`, 81.7% (active).
For `Cc1occc1C(=O)NC1CCCN(Cc2ccc(CC(C)C)cc2)C1` (stereo not drawn) the value was 9.49%.
In the case of `CC(C)(C)C1CCC(OC(=O)CCC(=O)Nc2ccccc2)CC1` (stereo not drawn), the max response is 4.12%.
In the case of `CCCCN(CC)C(=O)c1ccccc1Oc1ccccc1` it was -1.52%; in that of `Cc1ccc(OCC(=O)Nc2ccccc2C(=O)NC2CC2)cc1C`, -1.62%.
In the case of `Cc1ccc(NC(=O)c2sc3nc(N)c(C#N)cc3c2N)cc1` it was 41% (active); in that of `NC(=O)CC(NC(=O)Cc1ccc(Br)cc1)c1ccc(NC2CC3CCC2C3)c([N+](=O)[O-])c1` (stereo not drawn), 8.14%.

(Values after PubChem BioAssay AID2314 (National Center for Advancing Translational Sciences (NCATS), 2010).)
